# Bioassay records deposited in PubChem by Broad Institute.
# LMP1 NFkB inh: Epstein-Barr LMP1 NF-kappaB reporter inhibition. LMP1-induced NF-kappaB luciferase reporter cells, luminescence. inhibition, % at 12.5 µM. 0.69% of 350,000 active; in the data active = inhibition above about 41%; inconclusive = no clear call, values can overlap the other calls;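 note: 0% = neutral control wells and 100% = reference inhibitor control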
# Shn3 inh set2: Schnurri-3 reporter inhibition in Clone20 osteoblasts. Clone20 osteoblast Shn3 3'UTR firefly luciferase, 24 h. inhibition, % at 12.5 µM. 0.52% of 360,000 active. AID 588674;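 active = mean inhibition of at least 75% with every replicate also reaching 75%; inconclusive = mean inhibition at least 75% but some replicate below; inactive = mean inhibition below 75%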;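 note: 0% = median of neutral control wells and 100% = pilot-screen positive control compound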
# Env fusion inh: HIV envelope-mediated fusion inhibition; HeLa-JRFL Env/CEM21 cell fusion, luciferase; inhibition, % at 12.3 µM; 1.1% of 360,000 active;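 active = mean replicate inhibition score of at least 50 and every replicate individually at or above 50; inconclusive = only one of the two criteria met; inactive = mean below 50 and not all replicates reaching 50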;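 note: 0% = plate neutral controls and 100% = maraviroc near 300 nM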
# PAX8 inh HTS: PAX8 transcriptional activity inhibition; RMG-I TPO-luciferase reporter, SteadyGlo, 24 h; inhibition, % at 12.6 µM; 1.2% of 360,000 active; AID 652154;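 active = mean replicate inhibition at least 60% with every replicate also reaching 60%; inconclusive = only one of the two criteria is met; inactive = mean below 60% and not all replicates reaching 60%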;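 note: luciferase light reporting Pax8 driven TPO promoter activity; plate controls were median of neutral control wells for no effect and mitoxantrone controls for full effect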
# N-glyco inh: blocks N-linked glycosylation in D54 reporter cells. D54 ERlucT glycosylation luciferase reporter, 24 h; percent of 100 nM tunicamycin response. reporter increase, % at 12.5 µM. 0.23% of 360,000 active;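 active = mean luciferase reporter signal, scaled so untreated is 0 and the glycosylation-blocking control 100, at or above a set limit in every replicate; inconclusive = mean reaches the limit but not every replicate does; inactive = mean below the limit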;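 note: luciferase carries N-glycosylation sites so blocking glycosylation raises the light; 0% = median of neutral control wells and 100% = median of 100 nM tunicamycin wells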
# NSD2 HMT inh: NSD2 (human) methyltransferase inhibition. O96028. AID 743445. inhibition, % at 12.5 µM. 0.54% of 310,000 active. NSD2 peptide methylation, AlphaScreen, 120 min; in the data active = inhibition above about 50%
# Target sequence (O96028 whole entry, looked up): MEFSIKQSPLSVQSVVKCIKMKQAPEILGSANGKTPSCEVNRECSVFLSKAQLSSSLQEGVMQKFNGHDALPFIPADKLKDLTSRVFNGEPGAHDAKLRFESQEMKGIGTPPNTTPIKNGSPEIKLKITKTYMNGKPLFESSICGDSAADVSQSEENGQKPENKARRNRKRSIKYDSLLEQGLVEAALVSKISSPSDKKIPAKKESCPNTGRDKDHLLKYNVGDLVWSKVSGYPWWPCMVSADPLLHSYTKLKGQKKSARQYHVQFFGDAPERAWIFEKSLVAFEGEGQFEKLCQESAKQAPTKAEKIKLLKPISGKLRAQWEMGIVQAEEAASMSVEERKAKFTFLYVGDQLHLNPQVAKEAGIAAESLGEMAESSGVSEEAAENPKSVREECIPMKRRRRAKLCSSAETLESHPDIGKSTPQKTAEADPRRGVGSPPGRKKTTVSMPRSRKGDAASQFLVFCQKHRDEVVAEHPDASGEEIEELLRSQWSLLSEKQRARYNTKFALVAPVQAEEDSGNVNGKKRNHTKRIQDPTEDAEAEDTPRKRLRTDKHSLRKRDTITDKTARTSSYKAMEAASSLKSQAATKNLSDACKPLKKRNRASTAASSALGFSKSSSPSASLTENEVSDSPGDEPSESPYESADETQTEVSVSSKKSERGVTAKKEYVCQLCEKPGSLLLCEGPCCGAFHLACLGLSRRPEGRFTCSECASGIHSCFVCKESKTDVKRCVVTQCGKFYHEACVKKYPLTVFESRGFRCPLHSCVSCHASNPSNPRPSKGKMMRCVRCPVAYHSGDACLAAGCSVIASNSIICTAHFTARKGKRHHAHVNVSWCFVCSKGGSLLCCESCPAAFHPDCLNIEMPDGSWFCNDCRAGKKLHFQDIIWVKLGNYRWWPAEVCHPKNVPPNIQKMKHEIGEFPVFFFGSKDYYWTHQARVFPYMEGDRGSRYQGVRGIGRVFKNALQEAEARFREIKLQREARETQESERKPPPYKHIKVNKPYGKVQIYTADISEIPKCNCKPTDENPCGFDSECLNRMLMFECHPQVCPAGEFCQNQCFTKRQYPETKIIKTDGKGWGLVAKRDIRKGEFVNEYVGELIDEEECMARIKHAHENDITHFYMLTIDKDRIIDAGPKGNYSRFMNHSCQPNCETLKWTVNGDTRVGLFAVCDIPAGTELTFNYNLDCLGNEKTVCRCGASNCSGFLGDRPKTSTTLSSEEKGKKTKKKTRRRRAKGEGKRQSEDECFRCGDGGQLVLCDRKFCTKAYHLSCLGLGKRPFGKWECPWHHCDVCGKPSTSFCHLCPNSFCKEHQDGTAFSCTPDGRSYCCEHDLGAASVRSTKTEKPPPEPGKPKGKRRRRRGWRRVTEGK
# Active calls of the source: *; ? = inconclusive; nt = no result given; ! = not confirmed by another sample; [ ] = remark or other dose. A selection: hits, their analogues and other compounds. The true share with any hit is near 2.8%.
SMILES,LMP1 NFkB inh,Shn3 inh set2,Env fusion inh,PAX8 inh HTS,N-glyco inh,NSD2 HMT inh
Cc1cc(C(=O)COc2ccc(C#N)cc2)c(C)n1C1CC1,-3,0,64*,-10,-4,10
COc1ccc(Nc2cc3n(c(=O)n2)CCc2cc(OC)c(OC)cc2-3)cc1,12,-5,7,16,1,3
C[C@H](CO)N1C[C@H](C)[C@H](CN(C)S(=O)(=O)c2ccccc2)OCCCC[C@H](C)Oc2ccc(NS(=O)(=O)c3cn(C)cn3)cc2C1=O,nt,nt,1[16.7 µM],18,nt,nt
O=C(C[C@H]1C[C@H]2c3cc(NC(=O)c4ccc5c(c4)OCO5)ccc3O[C@H]2[C@@H](CO)O1)NCc1cc(F)ccc1F,nt,nt,-7[16.7 µM],-22,nt,nt
CCOC(=O)N1CCC(NC(=O)C2CCN(c3nc(-c4ccc(OC)cc4)no3)CC2)CC1,23,21,34*,-15,-3,nt
C/C(Cl)=C\C[N+](C)(C)CC(=O)OCCc1ccccc1,nt,0,0,-1,2,-1
C=CCN1C(=O)[C@@]2(O[C@@H](CCO)[C@H]([Si](C)(C)c3ccc(OC)cc3)[C@H]2C)c2ccccc21,nt,nt,44[16.7 µM],66*,nt,nt
COc1ccc(S(=O)(=O)N(C)C[C@@H]2OCCCC[C@H](C)Oc3ccc(NS(=O)(=O)c4ccc(Cl)cc4)cc3C(=O)N([C@@H](C)CO)C[C@@H]2C)cc1,nt,nt,nt,64*,nt,nt
COCC(=O)N1CCC2(CC1)CN(C(=O)NC1CCCC1)[C@@H](CO)c1c2c2ccc(OC)cc2n1C,nt,nt,nt,68*,nt,nt
Cc1c(NC(=S)Nc2cccc(Cl)c2)c(=O)n(-c2ccccc2)n1C,8,0,-1,-18,2,0
NC(c1csc(NC(=O)Nc2ccccc2)n1)C1CCCCC1 (stereo not drawn),nt,-20,57*,-3,-4,4
O=C(C[C@H]1CC[C@H]2[C@@H](COC[C@H](O)CN2Cc2nccs2)O1)NCc1ccc(Cl)cc1,nt,nt,nt,-5,nt,nt
COc1ccc(N2C(=O)c3ccccc3NC2(C)C)cc1,42*,-29,-32,-115,1,-2
COc1ccc(/C=N\NC(=O)c2ccccc2OC)cc1COc1c(F)c(F)c(F)c(F)c1F,3,-1,10,64*,0,-1
COC(=O)C1=C(SC)N(c2ccccc2)C(c2ccccc2)CC1=O (stereo not drawn),3,11,nt,91*,0,-2
O=C(Nc1ccc(S(=O)(=O)N2CCOCC2)cc1)c1nn(-c2ccc(F)cc2)ccc1=O,0,11,-7,15,2,-7
COc1ccc(NC(=O)NCCCN2CCN(c3cc(C)ccc3C)CC2)cc1,11,46,59*,26,-5,nt
C[C@@H]1CN([C@H](C)CO)C(=O)c2cccc(NC(=O)c3nc4ccccc4s3)c2O[C@H]1CN(C)C(=O)Nc1ccccc1,nt,nt,6[16.7 µM],25,nt,nt
COc1cccc(C(NC(C)=O)c2nc(-c3cccnc3)cs2)c1 (stereo not drawn),nt,-24,nt,0,1,2
COc1cc(NC(=O)COc2cc(O)c3c(c2)OC(C)(C)CC3=O)cc(OC)c1OC,20,86*,nt,nt,1,nt
Cc1ccc2nc(NC(=O)CCCC(=O)O)sc2c1,37,51,69*,2,-1,2
C[C@H](CO)N1C[C@H](C)[C@H](CN(C)S(=O)(=O)c2cccc(F)c2)Oc2ncc(-c3cccc(F)c3)cc2C1=O,nt,nt,27[16.7 µM],nt,nt,nt
CCCN(C)C[C@H]1OCCCC[C@H](C)Oc2ccc(NC(=O)CCC(F)(F)F)cc2C(=O)N([C@@H](C)CO)C[C@H]1C,nt,nt,-21[16.7 µM],0,nt,nt
O=C(NCc1ccco1)C1CCCN(S(=O)(=O)c2ccc(F)cc2)C1 (stereo not drawn),nt,nt,nt,nt,nt,0
COc1ccc(CSc2nncn2C)cc1F,-3,-8,60*,-9,2,-2
SMILES,LMP1 NFkB inh,Shn3 inh set2,Env fusion inh,PAX8 inh HTS,N-glyco inh,NSD2 HMT inh
O=C(c1ccccn1)N1CC2(C1)[C@@H](c1ccccc1)[C@H](CO)N2C(=O)C1CCC1,nt,nt,1[16.7 µM],-10,nt,nt
C[C@@H]1CN([C@@H](C)CO)C(=O)c2cc(NS(=O)(=O)c3ccc(F)cc3)ccc2O[C@@H](C)CCCCO[C@@H]1CN(C)S(=O)(=O)c1ccc(Cl)cc1,nt,nt,-65[16.7 µM],46,nt,nt
CCOc1ccc(Nc2nc(N)nc(CCl)n2)cc1,14,-35,-138,110*,-4,1
Cc1[nH]n(-c2ccccc2)c(=O)c1/C=N/NC(=O)c1cccc([N+](=O)[O-])c1,23,22,nt,nt,0,-2
C[C@@H]1CCCCO[C@@H](CN(C)C(=O)Nc2cccc3ccccc23)[C@H](C)CN([C@H](C)CO)C(=O)c2cc(NS(=O)(=O)c3ccc(F)cc3)ccc2O1,nt,nt,12[16.7 µM],93*,nt,nt
CCCCCCCCCCOC(=O)Cn1c(COc2ccccc2C)[n+](C)c2ccccc21,18,?,nt,nt,8,nt
Cc1cccc(C(=O)Nc2ccc(C(=O)/C=C/c3cccnc3)cc2)c1,27,97*,-32,-53,-8,-1
COCC(=O)Nc1ccc2c(c1)[C@@H]1C[C@H](CC(=O)NCc3cccc(F)c3)O[C@H](CO)[C@@H]1O2,nt,nt,-1[16.7 µM],0,nt,nt
CCCc1ccc(C(=O)O/N=C(\N)c2ccccn2)cc1,69*,75,32,106*,-21,-3
CC[C@H](CO)Nc1nc(Nc2cccc(Cl)c2)c2ncn(C(C)C)c2n1,-14,41,7,78*,-10,nt
O=C(/C=C/c1ccc(Cl)cc1Cl)N1CCN(c2ccc([N+](=O)[O-])c(N3CCOCC3)c2)CC1,8,40,33,-2,-2,1
Cc1ccccc1-c1ccc(C2[C@@H]3CN(C(=O)Nc4cccc(F)c4)C[C@H]2N3)cc1 (stereo partly drawn),nt,nt,nt,85*!,nt,nt
COc1ccc(NC(=O)CCCOc2ccc(Cl)c(C)c2)cc1S(=O)(=O)N1CCOCC1,3,60,59*,7,-2,2
COc1ccc(CN([C@H](C)CO)S(=O)(=O)N(Cc2ccccc2)[C@H](CO)C(C)C)cc1,-8,-9,32,-3,9,nt
CCOc1ccc2[nH]c(C(=O)N/N=C/c3ccc(OC)cc3)cc2c1,8,4,-245,15,12,-3
Cc1ccnc(NC(=O)c2ccc(OCC3CCCO3)cc2)c1 (stereo not drawn),45*,0,18,49,-22,0
CC(C)C[C@H](NC(=O)c1nc[nH]c1C(=O)N[C@@H](CCCCNC(=O)OC(C)(C)C)C(=O)OC(C)(C)C)C(=O)OC(C)(C)C,-1,2,26,102*,-6,nt
COc1ccc(C2/C(=C(/O)c3ccc(C)cc3)C(=O)C(=O)N2C)cc1 (stereo not drawn),-8,4,nt,nt,3,-3
CN1C(=O)C2(c3ccccc31)N(C)CC(c1ccccc1)C21SC(=S)N(Cc2ccco2)C1=O (stereo not drawn),11,43,80*,nt,-14,1
O=C(CN1CCCC1)N/N=C/c1c(O)ccc2ccccc12,27,91*,5,10,-3,12
COc1ccccc1S(=O)(=O)N1CC[C@@H]2[C@@H](CO)Nc3ccc(-c4ccccc4)cc3[C@@H]21,nt,nt,nt,70*,nt,nt
